Assay [1] deals with Retinoic acid receptor RXR-alpha (Homo sapiens) (UniProt P19793). As to the kind of experiment: qHTS assay to identify small molecule agonists of the RXR signaling pathway (AID 1159527; calls by dose curve; also: nearly all actives have a fitted effect of over 35% in size). A digest of the protocol:
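Agonist-mode beta-lactamase reporter assay: HEK 293T RXR-alpha-UAS-bla cells treated 16 hr at 37 C with compounds, 9-cis retinoic acid as positive control. LiveBLAzer FRET substrate, 405 nm excitation, 460/530 nm emission.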
For orientation: qHTS replaces the single test concentration by a dilution series.

The nature of assay [2]: qHTS assay to identify small molecule agonists of the RXR signaling pathway - cell viability counter screen (AID 1159529). Also: nearly all actives have a fitted effect of over 50% in size. A digest of the protocol: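 CellTiter-Glo luminescence gave viability in the wells also read for beta-lactamase. Cells (RXR-alpha-UAS-bla HEK 293T, 2% charcoal-stripped FBS medium) had 5 hr plating, then 16 hr compound exposure at 37 C; tetraoctyl ammonium bromide served as positive control.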

Assay [3] can be described thus: qHTS assay to identify small molecule antagonists of the retinoid acid receptor (RAR) signaling pathway - cell viability counter screen (AID 1159551). Also: nearly all actives have a fitted effect of over 35% in size. A digest of the protocol: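 Cells (C3RL4) are plated, incubated overnight, dosed with compound in DMSO, then given retinol at 1 uM final. After 6 h at 37 C, CellTiter-Glo is added and luminescence read following 30 min at room temperature.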

Assay [4] is described as follows: qHTS assay to identify small molecule antagonists of the retinoic acid receptor (RAR) signaling pathway (AID 1159552; also: nearly all actives have a fitted effect of over 50% in size). In short, it runs like this: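 Luminescent RARE reporter read-out in C3RL4 cells: 6 hr co-treatment at 37 C of test compounds with retinol at 1 uM final. Cells plated overnight beforehand; luciferase reagent incubated 30 min at room temperature before reading.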

Assay [5] in a line: qHTS assay to identify small molecule agonists of the retinoic acid receptor (RAR) signaling pathway (AID 1159553). Conditions: C3RL4 RARE luciferase reporter, agonist, 6 h; activation: at 73.3 µM (top of the series). In short, it runs like this: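 Seed C3RL4 reporter cells at 1,000 per well and incubate overnight at 37 C. Add compounds in DMSO, incubate 6 hr. Add luciferase reagent, wait 30 min at room temperature, read luminescence.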

A short description of assay [6]: qHTS assay to identify small molecule antagonists of the estrogen related receptor (ERR) signaling pathway from Tox21 library - cell viability counter screen (AID 1224834). Also: nearly all actives have a fitted effect of over 30% in size. Also: potency is read from the fitted curve at half-maximal effect. A digest of the protocol: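 ERR cells, 2,000/well; 6 h settle at 37 C/5% CO2; pin-tool compound transfer in DMSO; 17.5 h at 37 C; CellTiter-Fluor, 30 min; fluorescence intensity.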
Assay [7] addresses Luciferin 4-monooxygenase (Photinus pyralis) (UniProt P08659). As to the kind of experiment: qHTS assay to identify small molecule inhibitors of firefly luciferase (AID 1224835). Also: nearly all actives have a fitted effect of over 25% in size. Also: potency is read from the fitted curve at half-maximal effect. A digest of the protocol:
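Inhibition of purified Photinus luciferase is measured by luminescence. Substrate levels (D-luciferin, ATP) sit at their KM values. Each compound is tested in a concentration series.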

In assay [8] the target is Nuclear receptor subfamily 1 group I member 3 (Homo sapiens) (UniProt Q14994). The assay can be described thus: qHTS assay to identify small molecule antagonists of the constitutive androstane receptor (CAR) signaling pathway (AID 1224838).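 Also: HepG2 cells stably expressing hCAR with CYP2B6 luciferase reporter stimulated by CITCO; nearly all actives have a fitted effect of over 40% in size.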 In short, it runs like this: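 Antagonist mode used CITCO at a final 50 nM to activate CAR in human hepatoma HepG2 cells carrying stable hCAR and a 2.2 kb CYP2B6 promoter-luciferase construct. Compounds were tested at 15 concentrations over 24 h, with luminescence as the end point.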
Chain of Nuclear receptor subfamily 1 group I member 3 (Homo sapiens) (Q14994 whole entry, looked up): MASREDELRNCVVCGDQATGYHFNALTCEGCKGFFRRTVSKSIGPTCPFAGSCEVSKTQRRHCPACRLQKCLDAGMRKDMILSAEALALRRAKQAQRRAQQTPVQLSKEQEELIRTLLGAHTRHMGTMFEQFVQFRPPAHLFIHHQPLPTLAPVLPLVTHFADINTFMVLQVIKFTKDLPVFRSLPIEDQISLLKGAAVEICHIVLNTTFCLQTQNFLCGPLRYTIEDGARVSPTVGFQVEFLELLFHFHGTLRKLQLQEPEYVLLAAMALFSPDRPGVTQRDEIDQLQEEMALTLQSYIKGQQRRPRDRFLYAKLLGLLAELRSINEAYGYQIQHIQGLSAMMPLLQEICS

Assay [9] shares this target. The assay can be described thus: qHTS assay to identify small molecule agonists of the constitutive androstane receptor (CAR) signaling pathway (AID 1224839). Also: nearly all actives have a fitted effect of over 15% in size. In short, it runs like this:
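Luminescent ONE-Glo read-out after 24 hr, 37 C exposure of double-stable HepG2-CYP2B6-hCAR reporter cells to a 15-point compound series, in the presence of 0.75 uM PK11195 (final).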

Assay [10] is described as follows: qHTS assay to identify small molecule agonists of H2AX (AID 1224845; active = well fitted activation curve with a large enough effect in the signal ratio in the repeat runs, not every such curve was filed as active; the % refers to the signal ratio). A digest of the protocol:
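Phospho-H2AX Ser139 measured by HTRF (ex 320 nm; em 665 and 620 nm) after 24 hr antibody incubation. Compounds, 15 concentrations, 0.76% DMSO, were applied to CHO-K1 cells for 3hr at 37C before lysis.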

Assay [11] can be described thus: qHTS assay to identify small molecule agonists of the hypoxia (HIF-1) signaling pathway (AID 1224846; active = well fitted activation curve with a large enough effect in the signal ratio in the repeat runs, not every such curve was filed as active; the % refers to the signal ratio). A digest of the protocol:
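Compounds from the Tox21 10K library, dissolved in DMSO, are tested for induction of a hypoxia response element–controlled beta-lactamase reporter in ME-180 cells. Exposure lasts 17 hrs at 37C after a 5 hr settling period, followed by CCF4-AM FRET substrate.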

Assay [12] is described as follows: qHTS assay to identify small molecule agonists of H2AX - cell viability counter screen (AID 1224847; calls by dose curve; also: nearly all actives have a fitted effect of over 30% in size; also: potency is read from the fitted curve at half-maximal effect). A digest of the protocol:
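Counter-screen for viability: CellTiter-Glo ATP luminescence read after 3 h compound treatment (15-point titration, 0.76% DMSO final) of CHO-K1 cells at 37C, with 30 min room-temperature reagent incubation.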

The nature of assay [13]: qHTS assay to identify small molecule agonists of the constitutive androstane receptor (CAR) signaling pathway - cell viability counter screen (AID 1224836). Also: nearly all actives have a fitted effect of over 45% in size. In short, it runs like this: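 Cell viability multiplexed with the CAR agonist screen: CellTiter-Fluor fluorescence after 23 hr at 37 C. HepG2-CYP2B6-hCAR cells got compounds at 15 concentrations with PK11195 at 0.75 uM final.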

Assay [14] in a line: qHTS assay to identify small molecule antagonists of the constitutive androstane receptor (CAR) signaling pathway - cell viability counter screen (AID 1224837). Also: nearly all actives have a fitted effect of over 45% in size. A digest of the protocol: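 Viability was measured with CellTiter-Fluor in a HepG2 line carrying stably transfected hCAR and a CYP2B6-2.2kb construct. Cells were exposed for 23 hr at 37 C to 15 compound concentrations with 50 nM CITCO as agonist.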

A short description of assay [15]: qHTS assay to identify small molecule antagonists of the estrogen related receptor signaling pathway with the pleiotropic PPARgamma coactivator (PGC) from Tox21 10K library - cell viability counter screen (AID 1224840; active = well fitted cell-killing curve with a large enough effect in the repeat runs, not every such curve was filed as active; also: nearly all actives have a fitted effect of over 40% in size). In short, it runs like this: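 Multiplexed viability counter screen in the PGC/ERR cell line: cells treated with DMSO-dissolved compounds for 17.5 hours at 37 C, then viability measured as CellTiter-Fluor fluorescence.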

Assay [16] in a line: qHTS assay to identify small molecule agonists of the hypoxia (HIF-1) signaling pathway - cell viability counter screen (AID 1224844; calls by dose curve; also: nearly all actives have a fitted effect of over 50% in size). A digest of the protocol: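 Cytotoxicity was measured in parallel with the HRE-driven beta-lactamase readout: after 17 hrs of compound exposure at 37C, HRE-bla ME-180 cells received CellTiter-Glo and luminescence was recorded 30 min later.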

The target in assay [17] is Thyrotropin receptor (Homo sapiens) (UniProt P16473). The assay can be described thus: qHTS assay to identify small molecule agonists of the thyroid stimulating hormone receptor (TSHR) signaling pathway (AID 1224843; calls by dose curve; also: nearly all actives have a fitted effect of over 45% in size). A digest of the protocol: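 A cell-based cAMP HTRF format was run in TSHR-transfected HEK293 cells, 800 per well. Treatment: 30 min, room temperature. Detection: 1 h with labelled cAMP and anti-cAMP cryptate. Concentration-response over 15 points, three replicates.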
Chain of Thyrotropin receptor (Homo sapiens) (P16473 whole entry, looked up): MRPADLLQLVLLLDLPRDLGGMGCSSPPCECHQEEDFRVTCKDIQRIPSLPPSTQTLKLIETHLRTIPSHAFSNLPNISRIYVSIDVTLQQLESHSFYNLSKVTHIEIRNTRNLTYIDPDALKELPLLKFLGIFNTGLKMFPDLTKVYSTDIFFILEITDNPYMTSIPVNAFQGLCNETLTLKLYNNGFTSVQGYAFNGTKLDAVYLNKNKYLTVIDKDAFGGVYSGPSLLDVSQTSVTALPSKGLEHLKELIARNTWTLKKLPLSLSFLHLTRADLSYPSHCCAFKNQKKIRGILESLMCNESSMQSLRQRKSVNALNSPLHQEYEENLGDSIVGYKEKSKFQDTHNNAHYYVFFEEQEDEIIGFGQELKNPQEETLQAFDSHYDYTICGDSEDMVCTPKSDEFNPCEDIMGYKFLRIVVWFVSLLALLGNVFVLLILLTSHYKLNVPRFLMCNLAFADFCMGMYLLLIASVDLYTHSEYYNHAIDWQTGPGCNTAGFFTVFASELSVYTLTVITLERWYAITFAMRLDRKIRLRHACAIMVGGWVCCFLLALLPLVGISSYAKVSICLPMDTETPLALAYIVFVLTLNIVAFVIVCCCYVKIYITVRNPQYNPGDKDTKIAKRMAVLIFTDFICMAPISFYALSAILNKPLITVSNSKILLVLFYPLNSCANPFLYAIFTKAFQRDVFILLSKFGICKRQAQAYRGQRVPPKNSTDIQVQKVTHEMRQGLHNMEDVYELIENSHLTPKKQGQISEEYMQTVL

The nature of assay [18]: qHTS assay to identify small molecule antagonists of the estrogen related receptor signaling pathway with the pleiotropic PPARgamma coactivator (PGC) from Tox21 10K library (AID 1224841; call rule not given here; also: actives are mostly falling curves and most rising ones were filed inactive; nearly all actives have a fitted effect of over 50% in size). In short, it runs like this: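 Steps: plate 2,000 PGC/ERR cells per well; incubate 6 h at 37 C with 5% CO2; transfer compounds from DMSO stocks by pin tool; incubate 18 h at 37 C; add One-Glo; measure luminescence 30 min later.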

The nature of assay [19]: qHTS assay to identify small molecule agonists of the estrogen related receptor signaling pathway with the pleiotropic PPARgamma coactivator (PGC) from Tox21 10K library (AID 1224842). Also: nearly all actives have a fitted effect of over 15% in size. A digest of the protocol: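 Luminescence from One-Glo (30 min, room temperature) measured after PGC/ERR cells had 18 h at 37 C with pinned compound (23 nL in DMSO). Cells had been seeded at 2,000 per well and pre-incubated 6 h.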

Assay [20] can be described thus: qHTS assay to identify small molecule antagonists of the estrogen related receptor (ERR) signaling pathway from Tox21 library (AID 1224848). Also: nearly all actives have a fitted effect of over 50% in size. A digest of the protocol: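 ERR cell line, 2,000 cells/well. 6 h settle, then compound (DMSO) added; 18 h at 37 C; ONE-Glo luminescence after 30 min RT.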

Results filed as inconclusive are left out. Unmarked numbers belong to inactive results. Active and inactive are the calls of the source. Unless noted, calls follow the shape of the dose curve; as a rule, active = well fitted curve in the direction sought with a large enough effect in the repeat runs; inconclusive = weak or mixed curves; inactive = no such curve, though single readings can be large; an effect the other way counts as inactive or inconclusive.

Chain of Retinoic acid receptor RXR-alpha (Homo sapiens) (P19793 whole entry, looked up): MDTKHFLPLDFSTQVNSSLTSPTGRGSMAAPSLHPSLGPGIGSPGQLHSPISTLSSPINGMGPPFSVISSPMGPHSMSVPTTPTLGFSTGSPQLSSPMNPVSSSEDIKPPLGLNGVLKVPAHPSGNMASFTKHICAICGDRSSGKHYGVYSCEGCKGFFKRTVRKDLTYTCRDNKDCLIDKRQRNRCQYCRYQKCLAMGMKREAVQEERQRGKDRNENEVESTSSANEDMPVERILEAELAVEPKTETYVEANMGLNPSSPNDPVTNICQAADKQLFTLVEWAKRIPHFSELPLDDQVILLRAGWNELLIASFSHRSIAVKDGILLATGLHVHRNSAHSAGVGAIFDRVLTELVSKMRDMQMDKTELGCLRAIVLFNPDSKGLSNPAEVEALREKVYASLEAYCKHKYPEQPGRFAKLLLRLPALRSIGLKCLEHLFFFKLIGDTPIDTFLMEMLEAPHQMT
Chain of Luciferin 4-monooxygenase (Photinus pyralis) (P08659 whole entry, looked up): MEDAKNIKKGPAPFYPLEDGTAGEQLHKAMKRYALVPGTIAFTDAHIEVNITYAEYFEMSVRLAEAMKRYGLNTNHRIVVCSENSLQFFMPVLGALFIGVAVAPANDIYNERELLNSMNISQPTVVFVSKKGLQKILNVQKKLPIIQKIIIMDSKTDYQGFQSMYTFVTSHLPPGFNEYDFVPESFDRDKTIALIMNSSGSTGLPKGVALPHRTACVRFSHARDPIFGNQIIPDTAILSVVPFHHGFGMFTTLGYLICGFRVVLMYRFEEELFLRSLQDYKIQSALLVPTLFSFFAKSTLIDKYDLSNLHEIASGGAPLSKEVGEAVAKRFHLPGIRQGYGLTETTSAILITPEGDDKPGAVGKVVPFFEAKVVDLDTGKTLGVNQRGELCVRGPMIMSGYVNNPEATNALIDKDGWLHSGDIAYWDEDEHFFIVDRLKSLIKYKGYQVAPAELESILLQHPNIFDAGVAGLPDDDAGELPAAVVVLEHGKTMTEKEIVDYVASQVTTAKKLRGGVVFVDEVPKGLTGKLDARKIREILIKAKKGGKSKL

For the compound `COc1ccc(N=Nc2cc(C)c(N=Nc3ccc(S(=O)(=O)O)cc3)cc2OC)cc1`, the Potency result in [1], in [4], in assay [5], in assay [8] and in assay [9] was “inactive” each time. Also, the result in assay [2], in assay [3], in [10] and in assay [11] was inactive. Further, the Potency was 19.3 µM (active) in assay [6], 44.8 µM (active) in [7] and 101 µM (active) in assay [12].
Regarding `CCC(C)N` (stereo unspecified), the Potency result in [1], in [4], in [5], in [6], in [7] and in assay [14] was “inactive” each time. In addition, in [12], the Potency result is “inactive”. Further, the call in assay [2], in assay [3], in assay [13], in assay [15], in assay [16] and in assay [10] was inactive. In addition, the outcome in assay [11] was inactive.
For `OCCCCCCCl`, the Potency entry in [1], in assay [5], in assay [6], in assay [7], in assay [14] and in [12] was “inactive” in each case. Besides, the compound was called inactive in [2], in [3], in assay [13], in [17], in assay [16] and in assay [10]. Besides, the compound was called inactive in [11].
`CC(C)(CO)[C@@H](O)C(=O)NCCCO`: the Potency entry in [1], in assay [5], in assay [6], in assay [7], in [14] and in assay [9] was “inactive” in each case. Also, the Potency result in assay [18] and in assay [20] was “inactive” each time. The compound was called inactive in [2], in assay [3], in assay [19], in assay [17], in [16] and in assay [10].
Consider `CC(CC(=O)O)CC(C)(C)C` (stereo unspecified), for which the Potency entry in [1], in assay [4], in assay [5], in assay [7], in [14] and in [8] was “inactive” in each case. Also, the Potency entry in assay [9] and in assay [12] was “inactive” in each case. Also, the compound was called inactive in assay [2], in assay [3], in [13], in assay [15], in assay [16] and in [10]. In addition, the result in [11] was inactive.
For the compound `O=C(O)CCNC(=O)c1ccccc1`, the Potency result in assay [1], in assay [4], in [5], in assay [14], in assay [12] and in [20] was “inactive” each time. Besides, the result in assay [2], in assay [3], in assay [13], in [19], in [17] and in assay [16] was inactive. Also, the compound was classed as inactive in [10].
Turning to `Cc1ccccc1OCC1CO1` (stereo unspecified), the Potency result in assay [1], in [5], in [6], in [7], in [14] and in [18] was “inactive” in each case. Also, in assay [20], the Potency result was “inactive”. For the same compound, the compound was called inactive in assay [2], in [3], in assay [13], in [15], in assay [19] and in assay [16]. Also, the call in assay [10] and in [11] was inactive.
